Only some compounds are listed: those with a hit (about 2.3% of all), similar ones and a draw of the others.
A549 tox = Nrf2 qHTS screen for inhibitors: counterscreen for cytotoxicity. 390,000 compounds, 0.16% hits. AID 504648, 2011. A549 ARE-Fluc cells, CellTiter-Fluor viability, 18-24 h. Potency, µM (doses to about 46 µM), for inactives: at the top dose activity change, negative = cytotoxicity, most hits filed as inhibitors; note: potency is the fitted concentration of half-maximal effect; % is set by controls: 0 for no effect and ±100 for the full control effect
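A549 ARE-Fluc cells in 5% FBS OPTI-MEM, 5000 cells/well, rested 2 h then exposed to compounds in concentration-response for 18-24 h at 37 °C. Viability by CellTiter-Fluor fluorescence (Ex 405/Em 525) after 30 min; luciferase luminescence (BugLite, 15 min, RT) read afterwards.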
Nrf2 ARE act = qHTS of Nrf2 Activators; AREc32 ARE-luciferase reporter (MCF7-derived line), luminescence, 24 h; Potency, µM (series often up to 46.1 µM), for inactives: at the highest dose activation, actives largely listed as activators; 410,000 compounds, 0.31% hits; note: potency is the fitted concentration of half-maximal effect; % of control where 0% means no effect; nearly all actives have a fitted effect of over 65% in size
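Quantitative high-throughput format: AREc32 reporter cells, 1000 per well, received compound by pin transfer and were incubated 24 hr at 37 deg C, 5% CO2, before Steady-Glo luminescence detection.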
miR-21 act = qHTS Assay for Modulators of miRNAs and/orActivators of miR-21. Potency, µM (titrated, usually from 38.3 µM), without a hit: at the top dose activity change, positive = activation, actives largely listed as activators. HeLa miR-21 FLuc reporter, luciferase, 48 h. 340,000 tested, under 10 active;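 note: % of control where 0% means no effect; miR-21 action dims this reporter so a rising signal means less miR-21 action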
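HeLa cells stably expressing CMV-driven firefly luciferase with a downstream miR-21 binding sequence, endogenously expressing miR-21, were treated with titrations (up to about 40uM final) for 48 hours at 37 degree Celsius. Luciferase luminescence was read after lysis.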
Mito fusion act = qHTS Assay for Small Molecule Inhibitors of Mitochondrial Division or Activators of Mitochondrial Fusion. S. cerevisiae fusion-defective mutant growth rescue, CellTiterGlo 48 h. Potency, µM (series often up to 46.1 µM), inactives show at the highest dose growth rescue (activation), most hits filed as activators. 320,000 compounds, 0.23% hits; note: potency is the fitted concentration of half-maximal effect; % of control where 0% means no effect; nearly all actives have a fitted effect of over 45% in size
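Luminescent cell viability in 1536-well qHTS format served as the measure of rescued growth in ts fusion-mutant S. cerevisiae cultured on non-fermentable YPEG for 48 hours at 37C.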
Nrf2 inh = Nrf2 qHTS screen for inhibitors | Potency, µM (series often up to 46 µM), for the others: at the highest dose activity change, negative = inhibition, most hits filed as inhibitors | A549 ARE-Fluc reporter, luciferase luminescence, 18-24 h | 360,000 compounds, 2.1% hits; note: potency is the fitted concentration of half-maximal effect; % is set by controls: 0 for no effect and ±100 for the full control effect; nearly all actives have a fitted effect of over 60% in size
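Nrf2 activity is the BugLite luminescence, read 15 min after reagent at room temperature, following CellTiter-Fluor cytotoxicity readout (30 min, 37C). Compound titrations were applied for 18-24 h to 5000 A549 ARE_Fluc cells/well in 5% FBS OPTI-MEM.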
The depositor's hits bear a star; ? = inconclusive; . = no result shown. Calls come from the whole dose curve; as a rule, active = well fitted curve in the direction sought with a large enough effect; inconclusive = small, poorly fitted or top-dose-only effect, or another doubt; inactive = no such curve, though single readings can be large; an effect the other way counts as inactive or inconclusive.

SMILES	A549 tox	Nrf2 ARE act	miR-21 act	Mito fusion act	Nrf2 inh
Nc1nc(NCCc2ccccc2)c2[nH]cnc2n1	11%	.	.	.	?
C=C1CCN(C(Cc2ccccc2)C(=O)NCc2ccc(Cl)cc2)S(=O)(=O)c2ccccc21 (stereo not drawn)	4%	.	.	.	-29%
Cc1ccc2[nH]c(=O)c(CN(CCCO)Cc3nnnn3Cc3ccccc3)cc2c1	2%	.	.	.	-28%
COc1ccc(-c2nc3ccc(C(=O)NCC(OC)OC)cc3nc2-c2ccc(OC)cc2)cc1	-7%	0%	-1%	3%	-7%
COc1ccc2c(Sc3ccccc3)c(C(=O)NCC(C)c3ccccc3)[nH]c2c1 (stereo not drawn)	14%	0%	-38%	.	12%
Cc1ccc(C(=O)Nc2ccc(N3CCN(C(=O)c4cccs4)CC3)cc2)c(Cl)c1	-12%	0%	?	-6%	23µM*
COC(=O)c1cc2c(=O)c3ccccc3oc2nc1C	0%	7.9µM*	-32%	-3%	?
CCOc1ccc(S(=O)(=O)N2CCCC(C(=O)N3CCN(c4ccccc4)CC3)C2)cc1 (stereo not drawn)	-18%	0%	18%	-11%	23µM*
CCOc1ccc(CCNC(=O)CCc2cn(Cc3ccc(F)cc3)c3ccccc23)cc1	1%	3%	4%	.	-22%
COc1ccccc1-c1cc(C(F)(F)F)nc(S(=O)(=O)CCCC(=O)O)n1	-18%	11µM*	-2%	8%	.
COc1cc(CNc2ccc(CNc3ncn[nH]3)cc2)ccc1OCC(=O)NC(C)(C)C	-1%	1%	27%	-2%	16µM*
COc1ccc(NS(=O)(=O)c2ccc3c(c2)[C@H]2C=CC[C@H]2[C@@H](c2ccc(C(=O)O)cc2)N3)cc1	-14%	0%	1%	-1%	0%
Cc1ccc(/C=C2/Sc3ccccc3N(CC(=O)NCC3CCCO3)C2=O)cc1 (stereo not drawn)	-7%	0%	-3%	1%	3%
O=C(NC1CC(=O)N(c2cccc(F)c2)C1)C1CCCC1 (stereo not drawn)	-1%	0%	-1%	.	.
CC(C)CC(=O)Nc1ccc(C(=O)NNC(=S)NC(=O)C2CCCCC2)cc1	2%	-1%	0%	2%	8.2µM*
Cc1ccccc1NC(=O)c1c(NC(=O)Cc2ccccc2)sc2c1CCC2	3%	-1%	-2%	.	7%
COc1cc(C(=O)Nc2scc(-c3ccc(Br)cc3)c2C(=O)O)cc(OC)c1OC	-16%	-1%	5%	0%	16µM*
Cc1cccc(-n2c(SCC(=O)Nc3ncc(Cl)cc3Cl)nc3ccccc32)c1	-27%	0%	26%	22µM*	?
Cc1nn(C)c(Cl)c1S(=O)(=O)N1CCC(CO)(CCc2ccccc2)CC1	-10%	0%	8%	6%	21µM*
CC(C)C1C(=O)Nc2ccc(S(=O)(=O)NCc3ccc(Cl)cc3)cc21 (stereo not drawn)	2%	-1%	11%	.	21µM*
Cc1ccccc1CC1C(=O)Nc2ccc(Br)cc21 (stereo not drawn)	4%	8%	?	.	-1%
NC(=O)CSc1nc2ccccc2c(=O)n1Cc1ccco1	2%	-1%	-2%	3%	.
CCCCn1nc(NC(=O)c2cccs2)c2cc3ccccc3nc21	-18%	0%	1%	9%	12µM*
Cc1ccc(-c2cc(-c3ccco3)c(C#N)c(=O)[nH]2)cc1	-8%	8%	0%	7%	-13%
Cc1cc2c(cc1C)N(C(=O)CCl)CCN2C(=O)CCl	-5%	11µM*	.	.	?
SMILES	A549 tox	Nrf2 ARE act	miR-21 act	Mito fusion act	Nrf2 inh
CN(C(=O)c1cccc(NC(=O)Cc2ccc([N+](=O)[O-])cc2)c1)C1CC1	-6%	3%	.	.	21µM*
COc1ccc(-c2nn3c(-c4ccc(C)cc4)nnc3c3ccccc23)cc1	2%	-1%	-4%	.	6%
CC(C)(C)OC(=O)N[C@@H](Cc1ccccc1)c1nnc(S(=O)(=O)Cc2ccccc2)o1	.	.	?	-17%	.
Cc1nc2sccn2c1-c1csc(NCc2ccccc2)n1	-14%	7%	12%	-2%	8.2µM*
CC(C)CCNC(=O)c1cc2cc(S(=O)(=O)N3CCCCC3)ccc2n1C	-5%	-1%	-1%	.	.
O=C(N/N=C/c1ccccn1)c1cc(-c2ccc(Br)cc2)nc2ccccc12	?	0%	2%	-12%	13µM*
O=C1N[C@@H](Cc2ccccc2)COC(=O)[C@H](Cc2ccc(F)cc2)CC/C=C/C[C@H]1CC(=O)N(CCO)Cc1ccccc1	-26%	-3%	.	.	23µM*
